Assay outcomes: PubChem BioAssay, National Center for Advancing Translational Sciences (NCATS)
NPC1 prom act: qHTS Assay for NPC1 Promoter Activators | Huh7 NPC1 promoter luciferase reporter, 24 h | Potency, µM (doses to about 9.22 µM), actives largely listed as activators | hit rate 2.4% among 320,000 | AID 485313, 2010; also: nearly all actives have a fitted effect of over 60% in size
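Stable NPC1-promoter luciferase Huh7 line; cpd (DMSO) 24 h, 37 °C, 5% CO2; Amplite luciferase reagent 10 min RT; luminescence readout. qHTS format.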
uPA surface inh: qHTS for Inhibitors of Cell Surface uPA Generation; cell surface uPA generation assay, qHTS; AID 540303, 2011; hit rate 0.31% among 330,000; Potency, µM (titrated, usually from 38.3 µM), hits mostly inhibitors; active = well fitted inhibition curve with a large enough effect; inconclusive = small, poorly fitted or top-dose-only effect; inactive = no such curve, though single readings can be large or run the other way; tested in mouse RAW 264.7 cells; also: nearly all actives have a fitted effect of over 55% in size
ELG1 genotoxic: qHTS screen for small molecules that induce genotoxicity in human embryonic kidney (HEK293T) cells expressing luciferase-tagged ELG1; HEK293T ELG1-luciferase reporter, luminescence, 16 h; Potency, µM (top dose mostly 46 µM), usual class: activators; hit rate 1.3% among 330,000; also: nearly all actives have a fitted effect of over 60% in size
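After overnight (16 hr) compound treatment at 37 °C, ELG1-luciferase HEK293T cells were lysed with ONE-Glo; luminescence quantified 30 min later at room temperature.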
SMN2 splice up: qHTS Assay for Enhancers of SMN2 Splice Variant Expression | HEK293 SMN2-luciferase splicing reporter, luminescence, 30-36 h | Potency, µM (highest dose often 46.1 µM), usual class: activators | hit rate 2.8% among 210,000 | AID 1458, 2008; also: nearly all actives have a fitted effect of over 55% in size
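HEK293 cells carry an SMN2 minigene-luciferase reporter in which exon 7 inclusion puts luciferase in frame. Cells were seeded at 2000 cells/well, attached for 10-12 hours, then exposed to compounds for 30-36 hours at 37C before ONE-Glo luminescence.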
Rab9 prom act: qHTS Assay for Rab9 Promoter Activators; Huh7 Rab9 promoter-luciferase reporter, luminescence, 24 h; Potency, µM (highest dose often 9.22 µM), actives largely listed as activators; hit rate 2.8% among 320,000; AID 485297, 2010; also: nearly all actives have a fitted effect of over 60% in size
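Luciferase signal after 10 min detection reagent at ambient indicates Rab9 promoter upregulation; stably transfected Huh7 cells were treated 24 h with compound in DMSO at 37 °C, 5% CO2.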
FLuc modulator: qHTS profiling assay for firefly luciferase inhibitor/activator using purifed enzyme and Km concentrations of substrates (counterscreen for miR-21 project) | Luciferin 4-monooxygenase (Photinus pyralis), P08659 | purified FLuc, Km substrates, luminescence inhibition | Potency, µM (titrated, usually from 57.5 µM), actives largely listed as inhibitors | hit rate 6.9% among 360,000; also: nearly all actives have a fitted effect of over 55% in size
Target sequence (P08659 whole entry, looked up): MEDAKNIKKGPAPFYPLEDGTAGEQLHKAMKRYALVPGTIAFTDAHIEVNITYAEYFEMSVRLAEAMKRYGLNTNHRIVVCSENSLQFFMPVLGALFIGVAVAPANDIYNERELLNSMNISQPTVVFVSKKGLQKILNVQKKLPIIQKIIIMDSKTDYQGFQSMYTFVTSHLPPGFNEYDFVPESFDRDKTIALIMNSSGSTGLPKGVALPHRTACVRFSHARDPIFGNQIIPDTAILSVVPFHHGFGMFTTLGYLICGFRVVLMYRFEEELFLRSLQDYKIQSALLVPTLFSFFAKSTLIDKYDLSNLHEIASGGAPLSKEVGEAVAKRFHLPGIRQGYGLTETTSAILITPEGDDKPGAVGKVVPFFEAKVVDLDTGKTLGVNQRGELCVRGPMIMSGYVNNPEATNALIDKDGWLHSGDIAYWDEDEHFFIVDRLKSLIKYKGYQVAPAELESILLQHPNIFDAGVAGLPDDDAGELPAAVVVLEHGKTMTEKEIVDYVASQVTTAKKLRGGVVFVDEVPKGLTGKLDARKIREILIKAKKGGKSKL
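Biochemical qHTS of compounds, final roughly 60 µM downward over six points, against 10 nM purified firefly luciferase using Km concentrations of substrates (10 uM D-luciferin, 10 uM ATP) in Tris acetate pH 7.5 buffer; luminescence output.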
Large screens that a line does not name were inactive. Compounds with a hit are over-represented: about 7.3% of the library has one in this group of screens. Unless noted, calls follow the shape of the dose curve; as a rule, active = well fitted curve in the direction sought with a large enough effect; inconclusive = small, poorly fitted or top-dose-only effect, or another doubt; inactive = no such curve, though single readings can be large; an effect the other way counts as inactive or inconclusive.

Cc1cn(C)c(CC(=O)NCc2ccccc2Cl)c1C(=O)O	none (no result: NPC1 prom act, uPA surface inh, ELG1 genotoxic, SMN2 splice up, Rab9 prom act)
CC(C)Cn1c(=O)c2ccccc2n2c(CCC(=O)N3CCN(c4ccccc4F)CC3)nnc12	none (no result: NPC1 prom act, uPA surface inh, ELG1 genotoxic, Rab9 prom act)
O=C(Nc1ccc(NC(=O)c2ccco2)c(Cl)c1)c1ccccc1	ELG1 genotoxic inconclusive, Rab9 prom act inconclusive, FLuc modulator inconclusive (no result: SMN2 splice up)
NC(=O)c1c(NC(=O)c2cccnc2Cl)sc2c1CCCC2	FLuc modulator 19µM
Cc1nnc(NC(=O)c2ccc(N3CCCC3=O)cc2)s1	NPC1 prom act inconclusive, ELG1 genotoxic inconclusive, Rab9 prom act 2.24µM, FLuc modulator 23.9µM (no result: SMN2 splice up)
CCOc1cccc2cc(C(=O)NCc3ccccc3)c(=N)oc12	FLuc modulator 17µM (no result: SMN2 splice up)
COc1ccc(NC(=O)Nc2ccc(OCC(=O)N3CCOCC3)cc2)cc1OC	FLuc modulator 13µM (no result: SMN2 splice up)
COc1ccc(S(=O)(=O)N2CCCCC2)cc1C(=O)Nc1cccc(C(F)(F)F)c1	none (no result: NPC1 prom act, uPA surface inh, ELG1 genotoxic, SMN2 splice up, Rab9 prom act)
CCOC(=O)c1ccc(NC(=O)c2cc3sccc3n2Cc2ccc(Cl)cc2)cc1	none (no result: NPC1 prom act, uPA surface inh, ELG1 genotoxic, Rab9 prom act)
O=C(N/N=C/c1ccco1)c1cc(-c2cccs2)[nH]n1	uPA surface inh inconclusive, FLuc modulator inconclusive
CC(/C=N/NC(=O)c1ccccn1)=C\c1ccco1	NPC1 prom act 1.4µM, uPA surface inh inconclusive, ELG1 genotoxic inconclusive, Rab9 prom act 1.4µM, FLuc modulator 3.8µM (no result: SMN2 splice up)
O=C(Nc1ccc(Br)cc1)c1ccccc1Br	NPC1 prom act 1.41µM, uPA surface inh inconclusive, ELG1 genotoxic inconclusive, Rab9 prom act 3.16µM, FLuc modulator 10.7µM (no result: SMN2 splice up)
O=C(Nc1nc2ccc(F)cc2s1)C1=NN(c2ccccc2)C(=O)CC1	uPA surface inh inconclusive, FLuc modulator inconclusive (no result: SMN2 splice up)
Cc1ccc(-c2cc3nc(C)cc(C)n3n2)cc1	NPC1 prom act 3.5µM, ELG1 genotoxic 5.2µM, SMN2 splice up 13µM, Rab9 prom act 1.8µM, FLuc modulator 2.7µM
O=C(Nc1ccc(Cl)c(Cl)c1)Nc1ccccc1O	NPC1 prom act 3.98µM, uPA surface inh inconclusive, ELG1 genotoxic inconclusive, Rab9 prom act 3.98µM, FLuc modulator 6.01µM (no result: SMN2 splice up)
COc1cc(NC(=O)c2cc(Cl)c(OC)c(Cl)c2)ccc1NC(=O)c1cc2ccccc2o1	none (no result: NPC1 prom act, uPA surface inh, ELG1 genotoxic, Rab9 prom act)
CCc1cccc(NC(=O)CCc2nc3cccnc3n2Cc2ccc(OC)cc2)c1	none (no result: NPC1 prom act, uPA surface inh, ELG1 genotoxic, Rab9 prom act)
O=C(NN1C(=O)/C(=C/c2ccc(O)c(O)c2)SC1=S)c1ccccc1	FLuc modulator inconclusive (no result: SMN2 splice up)
CCC(=O)OCc1cc(=O)n2nc(C3CC3)sc2n1	none (no result: NPC1 prom act, uPA surface inh, ELG1 genotoxic, SMN2 splice up, Rab9 prom act)
Cc1ccc2nc(-c3cccc(S(=O)(=O)N(C)C)c3)cn2c1	NPC1 prom act inconclusive, Rab9 prom act 3.16µM, FLuc modulator inconclusive
O=c1c(Cl)c(NCc2ccccc2Cl)cnn1C12CC3CC(CC(C3)C1)C2	FLuc modulator 12µM
CSc1ccccc1OCc1cc(C(=O)N2CCCC(C)C2)no1 (centres undefined)	NPC1 prom act 1.58µM, ELG1 genotoxic 5.17µM, Rab9 prom act 1.41µM, FLuc modulator 6.75µM (no result: SMN2 splice up)
COc1ccc2cc(-c3[nH]ncc3CN3CCCCO3)ccc2c1	Rab9 prom act inconclusive, FLuc modulator 15µM (no result: SMN2 splice up)
NC(=O)c1c(NC(=O)c2ccccc2C(=O)O)sc2c1CCCC2	FLuc modulator 17µM (no result: SMN2 splice up)
CC(=O)c1ccc(NC(=O)COc2ccccc2-c2nc(-c3ccc(C)cc3)no2)cc1	none (no result: NPC1 prom act, uPA surface inh, ELG1 genotoxic, SMN2 splice up, Rab9 prom act)
COC(=O)c1ccc(CN(Cc2ccc(OC)c(OC)c2)S(=O)(=O)c2cc(C(=O)Nc3cccc(C)c3)ccc2F)cc1	none (no result: NPC1 prom act, uPA surface inh, ELG1 genotoxic, SMN2 splice up, Rab9 prom act)
CCOc1ccc(CNC(=O)c2cc3c(=O)n(C)c4ccccc4c3s2)cc1	none (no result: NPC1 prom act, uPA surface inh, ELG1 genotoxic, Rab9 prom act)
Cc1ccn2cc(-c3cccc(NC(=O)c4ccccc4)c3)nc2c1	SMN2 splice up inconclusive, FLuc modulator 4.3µM
CC(Nc1ccc2c(c1)OCCO2)C(=O)N1CCc2ccccc21 (centres undefined)	FLuc modulator 26.9µM
